These results are taken from PubChem BioAssay (Tox21).

Assay [1] is described as follows: A CellTox Green Cytotoxicity Assay to monitor cytotoxicity in HEK293 cells - 40 hour (AID 1224871). Note: nearly all actives have a fitted effect of over 45% in size. Note: potency is the fitted concentration of half-maximal effect. Put shortly:
(§1)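 Cytotoxicity was tracked continuously in HEK293 cells by a DNA-binding dye excluded from viable cells. Compounds were transferred in DMSO 5 h after seeding; fluorescence was recorded at intervals up to 40 h.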

The nature of assay [2]: qHTS RealTime-Glo MT Cell Viability Assay in HepG2 cells - 8 hour (AID 1224873). Note: nearly all actives have a fitted effect of over 55% in size. Put shortly:
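HepG2 cells (600/well) mixed with RealTime-Glo MT reagent, settled 5 h at 37 C/5% CO2 before compound addition. Nonlytic NanoLuc luminescence from viable-cell prosubstrate reduction read repeatedly during 40 h treatment at 37 C.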
For orientation: qHTS replaces the single test concentration by a dilution series.

The nature of assay [3]: qHTS RealTime-Glo MT Cell Viability Assay in HEK293 cells - 40 hour (AID 1224874). Note: nearly all actives have a fitted effect of over 50% in size. Note: potency is the fitted concentration of half-maximal effect. The note with it: RealTime-Glo luminescence; max response: active compounds read low. Put shortly:
(§2)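 Nonlytic bioluminescent viability monitoring. HEK293 at 600 cells/well with reagent; 5 h settle; compound transfer by pintool; plates held at 37 C and read at set time points.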

The nature of assay [4]: A CellTox Green Cytotoxicity Assay to monitor cytotoxicity in HEK293 cells - 24 hour (AID 1224875). Note: nearly all actives have a fitted effect of over 45% in size. Note: potency is the fitted concentration of half-maximal effect. The gist of the method:
as §1

A short description of assay [5]: A CellTox Green Cytotoxicity Assay to monitor cytotoxicity in HepG2 cells - 16 hour (AID 1224876). Note: nearly all actives have a fitted effect of over 45% in size. Note: potency is the fitted concentration of half-maximal effect. Put shortly:
(§3)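 Real-time, homogeneous cytotoxicity readout: dead-cell DNA staining by CellTox Green in HepG2 monolayers, fluorescence measured at timed intervals up to 40 h of continuous compound exposure.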

Assay [6] in a line: qHTS RealTime-Glo MT Cell Viability Assay in HepG2 cells - 32 hour (AID 1224877). Note: nearly all actives have a fitted effect of over 55% in size. Note: potency is the fitted concentration of half-maximal effect. Put shortly:
(§4)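 HepG2 suspension premixed with RealTime-Glo reagents is plated at 600 cells per well and left 5 h at 37 C/5% CO2. Compounds in DMSO then go in, and bioluminescence reflecting viable cell number is recorded over 40 h.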

The nature of assay [7]: A CellTox Green Cytotoxicity Assay to monitor cytotoxicity in HepG2 cells - 24 hour (AID 1224878). Note: nearly all actives have a fitted effect of over 45% in size. Note: potency is the fitted concentration of half-maximal effect. Put shortly: as §3
A short description of assay [8]: A CellTox Green Cytotoxicity Assay to monitor cytotoxicity in HepG2 cells - 40 hour (AID 1224879). Note: nearly all actives have a fitted effect of over 40% in size. Note: potency is the fitted concentration of half-maximal effect. Put shortly: as §3
Assay [9] is described as follows: qHTS RealTime-Glo MT Cell Viability Assay in HEK293 cells - 0 hour (AID 1224880). The gist of the method: as §2
A short description of assay [10]: A CellTox Green Cytotoxicity Assay to monitor cytotoxicity in HEK293 cells - 32 hour (AID 1224881). Note: nearly all actives have a fitted effect of over 40% in size. Note: potency is the fitted concentration of half-maximal effect. The gist of the method: as §1
A short description of assay [11]: A CellTox Green Cytotoxicity Assay to monitor cytotoxicity in HepG2 cells - 0 hour (AID 1224882). Note: nearly all actives have a fitted effect of over 35% in size. Note: potency is the fitted concentration of half-maximal effect. Put shortly:
as §3

Assay [12] is described as follows: A CellTox Green Cytotoxicity Assay to monitor cytotoxicity in HepG2 cells - 32 hour (AID 1224883). Note: nearly all actives have a fitted effect of over 50% in size. Note: potency is the fitted concentration of half-maximal effect. Put shortly:
as §3

A short description of assay [13]: A CellTox Green Cytotoxicity Assay to monitor cytotoxicity in HEK293 cells - 8 hour (AID 1224884). Note: nearly all actives have a fitted effect of over 35% in size. Note: potency is the fitted concentration of half-maximal effect. Put shortly: as §1
Assay [14] in a line: qHTS RealTime-Glo MT Cell Viability Assay in HepG2 cells - 16 hour (AID 1224885). Note: nearly all actives have a fitted effect of over 50% in size. Put shortly:
as §4

A short description of assay [15]: qHTS RealTime-Glo MT Cell Viability Assay in HEK293 cells - 24 hour (AID 1224886). Note: nearly all actives have a fitted effect of over 50% in size. Note: potency is the fitted concentration of half-maximal effect. The gist of the method: (§5)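 Reads taken at 0, 8, 16, 24, 32 and 40 h from the same wells. HEK293 cells (600/well) carried RealTime-Glo reagents from seeding, with compound added after a 5 h settle at 37 C.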
The nature of assay [16]: A CellTox Green Cytotoxicity Assay to monitor cytotoxicity in HEK293 cells - 16 hour (AID 1224888). Note: nearly all actives have a fitted effect of over 35% in size. Note: potency is the fitted concentration of half-maximal effect. The gist of the method: as §1
Assay [17] is described as follows: qHTS RealTime-Glo MT Cell Viability Assay in HepG2 cells - 0 hour (AID 1224889). Note: nearly all actives have a fitted effect of over 50% in size. Put shortly: as §4
Assay [18] can be described thus: A CellTox Green Cytotoxicity Assay to monitor cytotoxicity in HepG2 cells - 8 hour (AID 1224890). Note: nearly all actives have a fitted effect of over 45% in size. Note: potency is the fitted concentration of half-maximal effect. Put shortly: as §3
A short description of assay [19]: qHTS RealTime-Glo MT Cell Viability Assay in HEK293 cells - 16 hour (AID 1224872). Note: nearly all actives have a fitted effect of over 50% in size. Note: potency is the fitted concentration of half-maximal effect. The gist of the method: as §5
Assay [20] can be described thus: qHTS RealTime-Glo MT Cell Viability Assay in HEK293 cells - 8 hour (AID 1224887). Note: nearly all actives have a fitted effect of over 50% in size. Note: potency is the fitted concentration of half-maximal effect. The gist of the method:
as §2

“And” between values parts separate entries of the source, which are not always exact repeats. Equal values may be shown once. Unmarked numbers belong to inactive results. Results filed as inconclusive are left out. The source made the active and inactive calls. Calls come from the whole dose curve; as a rule, active = well fitted curve in the direction sought with a large enough effect in the repeat runs; inconclusive = weak or mixed curves; inactive = no such curve, though single readings can be large; an effect the other way counts as inactive or inconclusive.
% is set by controls: 0 for no effect and ±100 for the full control effect.

On to `C[C@]12CC[C@H](O)C[C@H]1CC[C@@H]1[C@@H]2C[C@@H](O)[C@]2(C)[C@@H](C3=CC(=O)OC3)CC[C@]12O`, for which the Potency result in assay [1], in assay [2], in assay [4], in [5], in assay [6] and in assay [7] was “inactive” throughout. For the same molecule, the Potency entry in assay [8], in assay [9], in [10], in [11], in assay [12] and in [13] was “inactive” throughout. Moreover, the Potency entry in [14], in [16], in assay [17] and in [18] was “inactive” in each case. Besides, the Potency in [3] was 0.776 µM (active); in assay [15], 0.616 µM (active).
In the case of `COc1ccc(/C(=C/C(=O)N2CCOCC2)c2ccc(Cl)cc2)cc1OC`, the Potency entry in assay [1], in [19], in assay [2], in [4], in [5] and in assay [6] was “inactive” each time. For the same molecule, the Potency entry in assay [7], in assay [8], in assay [9], in [10], in assay [13] and in assay [14] was “inactive” each time. Besides, the Potency entry in [16] and in [18] was “inactive” in each case.
As to `CC(C)CC(C)N` (centres undefined), the Potency result in assay [1], in assay [2], in [4], in assay [5], in assay [6] and in [7] was “inactive” in each case. Besides, the Potency entry in assay [8], in assay [9], in assay [10], in assay [11], in assay [12] and in assay [13] was “inactive” throughout. Besides, the Potency result in [14], in assay [15], in assay [16], in [17] and in assay [18] was “inactive” throughout. Further, in assay [3], the max response is 4.09%.
For the molecule `CCC(C)c1cc([N+](=O)[O-])cc([N+](=O)[O-])c1OC(=O)C=C(C)C` (centres undefined), the Potency result in assay [1], in assay [4], in [5], in [7], in [9] and in assay [10] was “inactive” throughout. The Potency result in assay [11], in assay [13], in assay [16], in assay [17] and in assay [18] was “inactive” in each case. Besides, the Potency in assay [19] is 49 µM (active); in assay [3], 21.9 µM (active); in assay [6], 49 µM (active); in assay [15], 38.9 µM (active); in assay [20], 49 µM (active).
With `ClC1=C(Cl)C2(Cl)C3C(Cl)C(Cl)CC3C1(Cl)C2(Cl)Cl` (centres undefined), the Potency in assay [1] is 48.8 µM (active) and 49 µM (active); in assay [19], 48.8 µM (active) and 49 µM (active); in [3], 48.8 µM (active); in [4], 48.8 µM (active) and 49 µM (active); in [10] it was 48.8 µM (active) and 49 µM (active); in [13] it was 54.8 µM (active). Besides, the Potency in [15] is 48.8 µM (active); in assay [20], 48.8 µM (active) and 49 µM (active); in assay [16], 54.8 µM (active). Moreover, the Potency result in assay [9], in assay [11] and in assay [17] was “inactive” throughout.
As for `CS(=O)(=O)c1ccc(C(=O)C2C(=O)CCCC2=O)c([N+](=O)[O-])c1`, the Potency in assay [1] was 44.4 µM (active); in [19], 12.5 µM (active); in assay [4] it was 44.4 µM (active); in assay [5], 44.4 µM (active); in assay [7] it was 39.6 µM (active); in assay [8], 2.23 µM (active). Further, the Potency in assay [11] is 39.6 µM (active); in assay [12] it was 44.4 µM (active); in assay [13], 44.4 µM (active); in assay [15], 25 µM (active); in assay [20], 21.4 µM (active); in assay [16], 44.4 µM (active). Further, the Potency in assay [18] was 39.6 µM (active). Besides, the Potency result in assay [2], in assay [6], in assay [14] and in assay [17] was “inactive” each time.
In the case of `CCCCCCCCCCCCCCC(Br)C(=O)O` (centres undefined), the Potency result in assay [1], in assay [19], in assay [4], in assay [5], in [6] and in assay [9] was “inactive” each time. Besides, the Potency result in assay [13], in [14], in [15], in assay [16], in assay [17] and in assay [18] was “inactive” in each case. In assay [3], the max response is -7.18%. Also, the Potency in assay [8] and in assay [12] was 17.4 µM (active) throughout.
As for `O=C(NC(=O)c1c(F)cccc1F)Nc1cc(Cl)c(OC(F)(F)C(F)F)c(Cl)c1`, the Potency result in assay [1], in [19], in assay [2], in [4], in assay [5] and in assay [6] was “inactive” in each case. Moreover, the Potency entry in [7], in assay [8], in [9], in assay [11], in [12] and in assay [13] was “inactive” throughout. Also, the Potency entry in assay [14], in [15], in [16], in [17] and in [18] was “inactive” throughout.
Turning to `O=C(O)C1C2CCC(O2)C1C(=O)O` (centres undefined), the Potency entry in assay [1], in assay [19], in [2], in [4], in [6] and in [7] was “inactive” throughout. Besides, the Potency result in assay [10], in assay [11], in [12], in assay [13], in assay [14] and in [15] was “inactive” in each case. The Potency entry in assay [20], in assay [16], in assay [17] and in [18] was “inactive” throughout.
For the molecule `COc1ccc(OC)c(CC(C)N)c1` (centres undefined), the Potency entry in [1], in assay [2], in assay [4], in assay [5], in assay [6] and in [7] was “inactive” in each case. For the same molecule, the Potency entry in assay [8], in assay [9], in [10], in [11], in [12] and in assay [13] was “inactive” in each case. In addition, the Potency entry in assay [14], in assay [15], in assay [20], in assay [16], in [17] and in [18] was “inactive” each time. Also, in assay [3], the max response was -2.46%.
Take `CCOCn1c(-c2ccc(Cl)cc2)c(C#N)c(Br)c1C(F)(F)F`: the Potency in assay [1] was 24.5 µM (active); in assay [19], 6.16 µM (active); in assay [3] it was 4.36 µM (active); in assay [7], 17.4 µM (active); in assay [8], 12.3 µM (active); in assay [12], 12.3 µM (active). In addition, the Potency is 4.9 µM (active) in assay [15] and 19.5 µM (active) in assay [20]. Further, the Potency entry in [4], in assay [9], in [11], in assay [13], in assay [16] and in assay [17] was “inactive” in each case. Also, in assay [18], the Potency result was “inactive”.
On to `FC(Cl)(Cl)Cl`, for which the Potency result in [1], in assay [2], in [4], in assay [5], in assay [6] and in assay [7] was “inactive” in each case. Besides, the Potency entry in assay [8], in assay [9], in assay [10], in assay [11], in assay [12] and in assay [13] was “inactive” each time. For the same molecule, the Potency result in assay [14], in assay [15], in assay [20], in [16], in assay [17] and in assay [18] was “inactive” each time. Besides, in [3], the max response was -2.7%.
In the case of `Oc1ccc(C(=C(Cl)Cl)c2ccc(O)cc2)cc1`, the Potency entry in assay [1], in [2], in [4], in assay [5], in [6] and in assay [7] was “inactive” throughout. Besides, the Potency entry in assay [8], in [9], in assay [10], in [11], in assay [12] and in assay [13] was “inactive” each time. For the same molecule, the Potency entry in assay [14], in [16], in assay [17] and in assay [18] was “inactive” throughout. Besides, the Potency in assay [3] was 43.6 µM (active); in assay [15], 38.8 µM (active).
